Our source for the growth values is PubChem BioAssay (NCI).

Compounds without any hit were thinned out: in the full panel of roughly 83,000, 20% have a hit.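 Compound tested at a single concentration for 48 hours in 96-well plates; a percent growth value below 10 was scored as active.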 Values without a mark were called inactive. Activity calls are given as the source filed them.

Test systems include SK-MEL-2 melanoma; EKVX NSCLC; SN12C renal; UO-31 renal; TK-10 renal; ACHN renal; CAKI-1 renal; HL-60(TB) leukemia; CCRF-CEM leukemia; MOLT-4 leukemia; SR leukemia; RPMI-8226 leukemia; OVCAR-8 ovarian; OVCAR-5 ovarian; SK-OV-3 ovarian; IGROV1 ovarian; OVCAR-3 ovarian; HS 578T breast; OVCAR-4 ovarian.
Common to all, as to assay: NCI-60 one-dose screen, 48 h (100 = growth as untreated, 0 = no growth, -100 = all killed)
Common to all, as to conditions: 10 µM unless noted

Take `ClCCN(CCCl)c1ccc(-n2cnc3c(Cl)ncnc32)cc1`: the growth in the test on SK-MEL-2 melanoma is 69%; in the test with EKVX NSCLC it was 28.7%; in the test on SN12C renal, 47.8%; in the test on UO-31 renal, -85.9% (active); in the test with TK-10 renal, 84.7%; in the test on ACHN renal, -82.1% (active). Also, the growth with CAKI-1 renal was -88.2% (active); in the test on HL-60(TB) leukemia, -9.68% (active); in the test with CCRF-CEM leukemia, 13.1%; with MOLT-4 leukemia, 7.06% (active); in the test with SR leukemia, -29.2% (active); in the test with RPMI-8226 leukemia, 59.6%. Further, the growth in the test with OVCAR-8 ovarian is 35.1%; in the test with OVCAR-5 ovarian, 117%; with SK-OV-3 ovarian, 90.5%; in the test on IGROV1 ovarian it was -84.5% (active); in the test on OVCAR-3 ovarian, -35.4% (active); in the test with HS 578T breast, 49.5%.
For the molecule `Clc1cccc(NCOOC2(OOCNc3cccc(Cl)c3)CCCCCC2)c1`, the growth is 92.4% in the test with SK-MEL-2 melanoma; 89% with EKVX NSCLC; 95.4% in the test on SN12C renal; -47.3% (active) in the test on UO-31 renal; 92.2% in the test on TK-10 renal; 80.5% with ACHN renal. The growth in the test with CAKI-1 renal is 36%; in the test with HL-60(TB) leukemia, 78.8%; in the test on CCRF-CEM leukemia it was 80.2%; in the test on MOLT-4 leukemia, 92.7%; with SR leukemia, 5.27% (active); with RPMI-8226 leukemia it was 91.9%. Besides, the growth with OVCAR-8 ovarian is 93.9%; in the test on OVCAR-5 ovarian, 96.6%; in the test on OVCAR-4 ovarian it was 97.4%; in the test with SK-OV-3 ovarian it was 105%; in the test with IGROV1 ovarian it was 7.21% (active); with OVCAR-3 ovarian, 97.1%. For the same molecule, the growth in the test on HS 578T breast is 102%.
Consider `CC1(C)[C@H](O)[C@H](F)C[C@@]2(C)Oc3ccc(C(=O)Nc4ccc5c(c4)NC(=O)C54CCN(CCCCC#N)CC4)cc3C[C@H]12`, for which the growth was 28.8% with SK-MEL-2 melanoma; 82.1% with EKVX NSCLC; 69.9% in the test with SN12C renal; 31.5% in the test on UO-31 renal; 59.1% in the test on TK-10 renal; 43.1% in the test on ACHN renal. Also, the growth in the test on CAKI-1 renal was 56.5%; in the test on HL-60(TB) leukemia, 30.5%; in the test with CCRF-CEM leukemia it was 13.8%; in the test with MOLT-4 leukemia, -19.5% (active); with SR leukemia, 10.4%; in the test with RPMI-8226 leukemia, -12.6% (active). The growth with OVCAR-8 ovarian is 62.5%; in the test on OVCAR-5 ovarian, 62.9%; with OVCAR-4 ovarian, 64.9%; with SK-OV-3 ovarian it was 17.7%; with IGROV1 ovarian, 63.2%; with OVCAR-3 ovarian it was 61.3%. In the test with HS 578T breast, the growth was -13.3% (active).
For the molecule `CCOC(=O)[C@@H](C)C[C@H](Cc1ccccc1)NC(=O)c1nc([C@@H](C[C@H](C(C)C)N(C)C(=O)[C@@H](NC(=O)[C@H]2CCCCN2C)C(C)C)OC(C)=O)sc1CCOCc1ccccc1`, the growth in the test on SK-MEL-2 melanoma was -50.6% (active); in the test with EKVX NSCLC it was 10.8%; with SN12C renal, -58.9% (active); with UO-31 renal, -56.3% (active); with TK-10 renal it was -6.54% (active); in the test on ACHN renal, -22% (active). For the same molecule, the growth was -23.5% (active) with CAKI-1 renal; -62.9% (active) in the test with HL-60(TB) leukemia; 0.263% (active) in the test with CCRF-CEM leukemia; -2.06% (active) in the test on MOLT-4 leukemia; -36.9% (active) in the test with SR leukemia; -32% (active) in the test with RPMI-8226 leukemia. In addition, the growth in the test with OVCAR-8 ovarian was -19.3% (active); with OVCAR-5 ovarian, 6.59% (active); in the test with OVCAR-4 ovarian, 14.9%; in the test on SK-OV-3 ovarian, -3.36% (active); in the test on IGROV1 ovarian, -4.01% (active); with OVCAR-3 ovarian, -53% (active). Further, the growth in the test on HS 578T breast was -27.9% (active).
Take `C/C(=C\c1ccn(-c2ccc(N)cc2)n1)[C@@H]1C[C@@H]2O[C@]2(C)CCC[C@H](C)[C@H](O)[C@@H](C)C(=O)C(C)(C)[C@@H](O)CC(=O)O1`: the growth in the test with SK-MEL-2 melanoma was 35.8%; with EKVX NSCLC it was 54.7%; in the test with SN12C renal it was 39.6%; in the test on UO-31 renal, 38.5%; in the test on TK-10 renal, 54.6%; in the test on ACHN renal, 45.7%. For the same molecule, the growth was 43.2% in the test on CAKI-1 renal; 5.9% (active) in the test with HL-60(TB) leukemia; 16.8% with CCRF-CEM leukemia; 13.3% in the test with MOLT-4 leukemia; 19% in the test with SR leukemia; 15.6% in the test with RPMI-8226 leukemia. In addition, the growth with OVCAR-8 ovarian is 29.5%; in the test on OVCAR-5 ovarian, 32.9%; in the test on OVCAR-4 ovarian, 67.4%; in the test with SK-OV-3 ovarian, 45.1%; with IGROV1 ovarian it was 40.3%; in the test on OVCAR-3 ovarian it was 2% (active). In the test on HS 578T breast, the growth is 17.8%.
Regarding `O=[N+]([O-])c1ccc([Se]C2CCCCC2Cl)c([N+](=O)[O-])c1` (stereo not given), the growth with SK-MEL-2 melanoma was 66.5%; in the test on EKVX NSCLC, 46%; in the test on SN12C renal, 59.5%; in the test on UO-31 renal it was -88.3% (active); with TK-10 renal, 102%; in the test on ACHN renal, 88.2%. The growth in the test with CAKI-1 renal was 76.7%; in the test on HL-60(TB) leukemia it was 78.8%; with CCRF-CEM leukemia, 80.9%; in the test on MOLT-4 leukemia, 73.2%; with SR leukemia, 78.7%; in the test on RPMI-8226 leukemia it was 82.8%. Moreover, the growth was 59.7% in the test on OVCAR-8 ovarian; 101% with OVCAR-5 ovarian; 78.8% in the test with OVCAR-4 ovarian; 106% with SK-OV-3 ovarian; 70.8% in the test on IGROV1 ovarian; 88.2% with OVCAR-3 ovarian. In the test with HS 578T breast, the growth was 22.2%.
For the molecule `CC(=O)OC[C@]1(C)C=C2C(=O)[C@](C)(O)C3(CC3)C(C)=C2[C@H]1O`, the growth in the test on SK-MEL-2 melanoma is -55.1% (active); with EKVX NSCLC it was -13.7% (active); in the test with SN12C renal it was -5.94% (active); with UO-31 renal, -47.3% (active); in the test on TK-10 renal, -15.3% (active); with ACHN renal it was -12.4% (active). Further, the growth with CAKI-1 renal was 1.8% (active); with HL-60(TB) leukemia, -12.4% (active); with CCRF-CEM leukemia it was 14.6%; in the test on MOLT-4 leukemia, 12.2%; in the test on SR leukemia it was 9.64% (active); in the test with RPMI-8226 leukemia, 75.8%. The growth with OVCAR-5 ovarian is -14.4% (active); in the test on OVCAR-4 ovarian, -9.54% (active); in the test on SK-OV-3 ovarian, -40.4% (active); in the test on IGROV1 ovarian, -31.1% (active); with OVCAR-3 ovarian it was -29.4% (active).
